Screening data: PubChem, National Center for Advancing Translational Sciences (NCATS)
Sfp PPTase inh: inhibitors of Bacillus subtilis Sfp phosphopantetheinyl transferase; Potency, µM, without a hit: largest response in the series, negative = inhibition, actives largely listed as inhibitors; Q9F4F7; 310,000 compounds, 3.5% hits; Biochemical Sfp PPTase activity, qHTS;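 further: the enzyme is Sfp with the accession as filed and its product quenches rhodamine fluorescence; 0% = enzyme reaction without inhibitor and -100% = no enzyme wells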
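After 15 min at room temperature with compound, 15 nM Sfp received 5 uM rhodamine-CoA plus 12.5 uM BHQ-2-ybbR (50 mM Hepes pH 7.6, 10 mM MgCl2). Rate came from the fluorescence difference over 30 min, ex 525/em 598 nm.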
G9a inh: inhibitors of human histone lysine methyltransferase G9a | Potency, µM (top dose mostly 102 µM), for inactives: at the top dose activity, negative = inhibition, most hits filed as inhibitors | 350,000 compounds, 8.8% hits | G9a H3K9 monomethylation, AlphaScreen, 2 h; further: on the % scale 0 is the no-effect control and ±100 the full control effect; nearly all actives have a fitted effect of over 75% in size
Target sequence (Q96KQ7 913-1193 limits assumed): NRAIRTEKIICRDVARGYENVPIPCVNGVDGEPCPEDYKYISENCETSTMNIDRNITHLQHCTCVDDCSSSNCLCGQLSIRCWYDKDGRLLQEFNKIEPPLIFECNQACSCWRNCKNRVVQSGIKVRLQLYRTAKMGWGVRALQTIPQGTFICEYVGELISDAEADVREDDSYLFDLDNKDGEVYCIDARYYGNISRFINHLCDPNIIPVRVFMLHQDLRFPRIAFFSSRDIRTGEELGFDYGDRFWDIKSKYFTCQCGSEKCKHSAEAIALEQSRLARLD
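AlphaScreen read-out: biotin-H3K9 peptide (500 nM) methylation by 20 nM enzyme with 20 uM SAM, 2 h at room temperature after 15 min compound preincubation; anti-monomethyl H3K9 antibody plus donor/acceptor beads, 10 min dark.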
HP1b binding inh: HP1-beta chromodomain-methylated histone interaction inhibition | P83916 | AlphaScreen HP1-beta / biotin-H3K9me3 peptide binding | Potency, µM (top dose mostly 114 µM), without a hit: top-dose activity change, negative = inhibition, actives largely listed as inhibitors | 390,000 compounds, 0.56% hits | AID 540317; further: nearly all actives have a fitted effect of over 70% in size
Target sequence (P83916 whole entry, looked up): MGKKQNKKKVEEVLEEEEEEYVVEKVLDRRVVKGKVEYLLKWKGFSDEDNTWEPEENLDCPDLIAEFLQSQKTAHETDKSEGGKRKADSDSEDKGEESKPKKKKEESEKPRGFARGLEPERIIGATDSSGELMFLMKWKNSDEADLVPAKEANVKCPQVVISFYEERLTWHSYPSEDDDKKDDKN
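HP1-beta protein (50 nM final) preincubated 30 min at room temperature with biotinylated H3(1-18)K9me3 peptide (50 nM) in PBS pH 7.4, 0.01% Tween-20, then compound added for 30 min. AlphaScreen streptavidin donor/nickel chelate acceptor beads (10 ug/mL final), 30 min dark, luminescence read.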
JMJD2A Tudor: inhibitors of human JMJD2A Tudor domain; 390,000 compounds, 4.4% hits; AlphaScreen JMJD2A-Tudor / H3K4me3 peptide binding; Potency, µM (top dose mostly 114 µM), inactives show top-dose activity change, negative = inhibition, actives largely listed as inhibitors; O75164; further: on the % scale 0 is the no-effect control and ±100 the full control effect; nearly all actives have a fitted effect of over 50% in size
BAZ2B block: BAZ2B (human) inhibition; Q9UIF8; AlphaScreen BAZ2B-H3K14Ac peptide displacement; 360,000 compounds, 4.4% hits; Potency, µM (series often up to 114 µM), inactives show at the top dose activity change, negative = inhibition, hits mostly inhibitors; further: on the % scale 0 is the no-effect control and ±100 the full control effect; nearly all actives have a fitted effect of over 60% in size
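Inhibition is scored as reduced AlphaScreen emission. The BAZ2B/b-H3(5-23)K14Ac complex (50 nM each) in PBS pH 7.4, 0.01% Tween-20 meets compound (up to 110 uM) for 30 min at RT before bead addition.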
* marks the source's active call; other numbers are inactive results; ? = inconclusive; nt = not tested or not shown; [ ] = remark or other dose. Hits are enriched below; roughly 12% of the tested compounds scored in any of these assays. The call rests on the fitted dose curve; in most records, active means well fitted curve in the direction sought with a large enough effect; inconclusive means small, poorly fitted or top-dose-only effect, or another doubt; inactive means no such curve, though single readings can be large; an effect the other way counts as inactive or inconclusive. Potency means the concentration at half of the fitted maximal effect.

SMILES	Sfp PPTase inh	G9a inh	HP1b binding inh	JMJD2A Tudor	BAZ2B block
COc1ccc(NC(=O)c2cc(C3CC3)on2)c(OC)c1	-4.3%	44.7µM*	60.1%	0.7%	6.7%
Cc1cccc(N(Cc2cc3ccccc3[nH]c2=O)C(=O)c2ccco2)c1C	79.4µM*	3.4%[12.7 µM]	19.1%	-10.3%	-6.5%
Cc1cc2c(c(=O)n1CCN(C)C)C(c1ccccc1Br)C(C#N)=C(N)O2 (centres undefined)	-1.3%	?	43.1%	2.3%	26.4%
COc1nc(Oc2ccc(/C=N/O)cc2)nc(N(C)C)n1	-2.0%	-20.3%[12.7 µM]	23.5%	-1.8%	-1.6%[57.1 µM]
Cc1cc(C(=O)CSc2nncs2)c(C)n1Cc1ccco1	-14.1%	?	-0.8%	-25.4%	?
Cc1ccc(NC(=O)C2C3C=CC4(O3)C2C(=O)N(CCCN2CCCC(C)C2)C4C(=O)NC2CCCCC2)cc1 (centres undefined)	13.6%	?	0.9%	-13.7%	1.4%
COc1ccc(OC)c(-c2nc(C(=O)NCCCN3CCOCC3)cc3c2[nH]c2ccccc23)c1	-10.1%	3.1%[12.7 µM]	19.3%	?	50.1µM*
CNc1nc2c(c(=O)n(C)c(=O)n2C)n1Cc1ccccc1	18.4%	22.8%[59 µM]	44.2%	-23.4%	-0.5%
CCc1ccc(-c2nc(CS(=O)CC(=O)NCc3ccccc3)c(C)o2)cc1 (centres undefined)	-4.6%	28.2µM*	23.3%	-12.5%	-15.0%
CCc1ccc2c(c1)C(=O)c1ccccc1C2=O	2.9%	?	?	?	?
CC(C)=NNC(=O)c1c(O)c2ccccc2[nH]c1=O	-6.0%	nt	40.6%	5.4%	-14.3%
Cc1ccc(N2CC(C(=O)Nc3nnc(SCc4ccccn4)s3)CC2=O)cc1 (centres undefined)	17.5%	44.7µM*	30.3%	-13.2%	-4.2%
COC(C/C=C/[C@@H](O)COCc1ccccc1)OC	5.3%	37.5%[59 µM]	38.2%	-2.8%	1.9%
C/C(=N\Nc1ccccc1[N+](=O)[O-])c1ccccc1O	12.7%	17.8µM*	?	2.82µM*	2.51µM*
CCCOc1ccc(/C(O)=C2/C(=O)C(=O)N(CCN3CCOCC3)C2c2ccccc2)cc1 (centres undefined)	nt	nt	41.4%	-1.5%[11.4 µM]	nt
Cc1c(C#N)c2ccccc2n1CC(=O)N1CCCC1	3.5%	21.0%[12.7 µM]	?	79.4µM*	31.6%
CC(C)(Oc1ccc(Cl)cc1)C(=O)OCC(=O)N1CCCC1	24.9%	14.4%[59 µM]	16.6%	-14.7%	nt
Cn1c2c(c3ccccc31)CCN(CCCCN1CCN(c3ccccc3)CC1)C2=O	nt	nt	?	50.1µM*	nt
O=C(CN1CCN(c2ccc(O)cc2)CC1)Nc1ccc2c(c1)OCCO2	10µM*	7.94µM*	?	79.4µM*	-32.7%
COc1cccc(C2/C(=C(/O)c3ccc(C)cc3)C(=O)C(=O)N2Cc2ccco2)c1 (centres undefined)	14.1%	-12.1%[59 µM]	26.7%	-6.2%	-37.2%
Cc1cc(C)c(NC(=O)c2c(C)nn(-c3ccc(F)cc3)c2-n2cccc2)c(C)c1	nt	?	10.3%	-20.0%	-4.8%
CC(=O)Cc1nsc(Nc2cccc(C)c2)n1	-7.3%	-46.7%	36.4%	-11.9%	-13.2%
CCOc1ccc2nc(NC(=O)Cn3c(C)csc3=O)sc2c1	nt	39.8µM*	12.9%	-17.2%	-7.0%
Cc1ccc(NC(=O)C(C)S)cc1 (centres undefined)	39.8µM*	19.4%	48.3%	-2.8%	3.3%
O=C(CCCn1c(=S)[nH]c2ccsc2c1=O)Nc1ccc2c(c1)OCCO2	?	3.55µM*	8.8%	-29.5%	-10.8%
SMILES	Sfp PPTase inh	G9a inh	HP1b binding inh	JMJD2A Tudor	BAZ2B block
Cc1cccc(C2CC(=O)Nc3cc4c(cc32)OCO4)c1 (centres undefined)	nt	-49.8%[59 µM]	-10.8%	?	?
COc1ccccc1CN1CC(C(=O)NCCc2ccc(Cl)cc2)CC1=O (centres undefined)	8.3%	71.2%	30.3%	-3.1%	-18.7%
Cc1cccc(/C=N/NC(=O)C[n+]2ccccc2)c1	nt	2.0%[0.501 µM]	34.9%	-23.4%	12.4%
Cc1ccc(NC(=O)/C(=C\c2ccco2)NC(=O)c2ccco2)cc1	-20.1%	28.2µM*	47.1%	?	-1.5%
O=C(NCc1ccco1)c1ccc(Cl)nc1	8.1%	?	8.7%	-23.9%	-37.3%
O=c1c2c3c(sc2[nH]c(=S)n1Cc1ccco1)CCC3	50.1µM*	14.1µM*	2.1%	-16.2%[11.4 µM]	44.7µM*
Cn1c(=O)cc(SCC(=O)N2CCN(C3CCCCC3)CC2)c2ccccc21	nt	nt	3.3%	-20.1%	nt
c1ccc(-c2cn3ccccc3n2)cc1	nt	nt	-6.4%	-7.6%	nt
CC1(c2ccc(Cl)cc2)NC(=O)N(CC(=O)Nc2ccc(F)cc2)C1=O (centres undefined)	17.6%	11.9%[59 µM]	-0.7%	-11.0%	-0.1%
Cc1n[nH]c(=O)nc1Nc1ccc(O)cc1	-4.2%	79.4µM*	10.8%	-12.8%	9.0%
Cc1ccc(C)c(S(=O)(=O)N2CCN(Cc3cc4c(cc3O)OCO4)CC2)c1	nt	1.41µM*	-29.7%	31.6µM*	39.8µM*
CCCCC/C=C\C/C=C\C/C=C\CCCCC(=O)NCCCC(=O)O	25.7%	nt	nt	nt	nt
Cc1ccccc1-c1nnc(SCC(=O)c2c(N)n(C3CC3)c(=O)[nH]c2=O)o1	nt	18.4%[12.7 µM]	21.8%	-13.9%	-2.9%
CCc1ccc(N2CSC3=C(C#N)C(c4cccs4)CC(=O)N3C2)cc1 (centres undefined)	2.51µM*	?	-33.5%	31.6µM*	?
Cc1nnc(-c2cccc(Br)c2)c2cn(-c3ccccc3Cl)nc12	56.2µM*	12.9%[12.7 µM]	10.7%	-35.8%	-13.5%
CCn1c(C)c(C)c2cc(C(=O)NCCCN3CCCCCC3)ccc21	?	?	-19.3%	56.2µM*	56.2µM*
CCOc1ccccc1C(=O)N[C@H](C(=O)Nc1nc2c(s1)CCCC2)C(C)C	-4.0%	-10.0%[59 µM]	-23.0%	?	?
Nc1ccc(Nc2nc3ccccc3[nH]2)cc1	-3.3%	nt	?	56.2µM*	44.7µM*
CC(NC(=O)NC(=O)c1ccc(F)cc1)C1CC1 (centres undefined)	nt	nt	34.4%	13.3%	nt
